Data published in PubChem BioAssay.
Activity calls are given as the source filed them. Unless noted, how the calls were made is not given here.

How the values were obtained:
[1] = tested on: Wnt5a (protein binding on small-molecule microarray); test: small molecules binding Wnt5a protein – biophysical, small-molecule microarray, 635/667 nm fluorescence, primary screen (AID 1142); conditions: 635 nm fluorescence, higher = more signal;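 further: fluorescence read at 667 nm with signal to noise per printed feature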
[2] = ATP-based viability of Huh7 replicon cells – cell-based, CellTiter-Glo luminescence, basal, 48 h, cytotoxicity control for HCV replication inhibitor project, primary screen (AID 1143); conditions: higher = more signal, called active from +8 up or from −8 down;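 further: Huh7 hepatoma cells carrying a hepatitis C replication reporter with no stimulus; test concentration not given here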
[3] = Pseudomonas biofilm growth suppression – PAO1 strain, BacTiter-Glo luminescence, LB-PBS, primary screen (AID 1144); conditions: P. aeruginosa PAO1 biofilm, 12 h, higher = more signal
[4] = basal CRE-LacZ reporter activity in PC12 – cell-based, unstimulated, primary screen (AID 1145); conditions: no forskolin, luminescence, 4.5 h, higher = more signal, called active from +8 up or from −8 down
[5] = forskolin-driven CRE-LacZ activity in PC12 – cell-based, CRE-LacZ reporter, forskolin-stimulated, primary screen (AID 1146); conditions: luminescence, 4.5 h, higher = more signal, called active from +8 up or from −8 down;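 further: PC12 cells with 6xCRE LacZ reporter stimulated by forskolin 10 µM; beta-galactosidase reporter signal reflecting CREB driven transcription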
[6] = biological target: Streptavidin (Streptomyces avidinii) (UniProt P22629); test: compounds binding control protein streptavidin – biophysical, small-molecule microarray, 635/667 nm fluorescence, artefact control for SMM compound annotation, primary screen (AID 1147); conditions: higher = more signal;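 further: signal reflects streptavidin binding to arrayed compounds as a control protein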
Streptavidin (Streptomyces avidinii), sequence (P22629 whole entry, looked up): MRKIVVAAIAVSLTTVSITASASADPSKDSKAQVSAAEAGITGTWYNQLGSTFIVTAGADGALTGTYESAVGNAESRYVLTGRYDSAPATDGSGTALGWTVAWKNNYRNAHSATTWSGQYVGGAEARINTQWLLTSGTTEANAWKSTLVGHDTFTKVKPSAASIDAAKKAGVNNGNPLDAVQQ

[7] = probe aInhba binding on compound microarray – biochemical, small-molecule microarray, 635/667 nm fluorescence, primary screen (AID 1148); conditions: higher = more signal;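 further: score merges 667nm spot fluorescence with signal-to-noise for antibody binding to printed compounds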
Torsin-1A (Homo sapiens) [8] = biological target: Torsin-1A (Homo sapiens) (UniProt O14656); test: TOR1A wild-type binding on microarray – cell lysate, small-molecule microarray, lysate, 635/667 nm, primary screen (AID 1149); conditions: COS7 hTOR1A-WT lysate, 635 nm fluorescence, higher = more signal
Torsin-1A (Homo sapiens), sequence (O14656 whole entry, looked up): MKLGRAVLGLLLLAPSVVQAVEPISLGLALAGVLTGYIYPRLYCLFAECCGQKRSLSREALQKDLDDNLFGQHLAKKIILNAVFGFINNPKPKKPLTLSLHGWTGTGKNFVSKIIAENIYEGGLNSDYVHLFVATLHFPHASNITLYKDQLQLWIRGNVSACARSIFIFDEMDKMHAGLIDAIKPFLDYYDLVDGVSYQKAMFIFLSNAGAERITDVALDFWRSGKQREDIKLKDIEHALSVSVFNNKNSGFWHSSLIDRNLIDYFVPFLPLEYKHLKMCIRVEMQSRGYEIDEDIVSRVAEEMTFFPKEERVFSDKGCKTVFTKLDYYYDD

Torsin-1A (Homo sapiens) [9] = biological target: Torsin-1A (Homo sapiens) (UniProt O14656); test: torsin A mutant lysate binding on microarrays – cell lysate, small-molecule microarray, COS7 lysate, 635/667 nm fluorescence, primary screen (AID 1150); conditions: COS7 hTOR1A mutant lysate, 635 nm fluorescence, higher = more signal;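 further: score pools 667 nm emission and signal to noise measuring lysate protein binding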
[10] = tested on: Sonic hedgehog protein (Shh); test: Sonic hedgehog microarray binding compounds – biochemical, small-molecule microarray, 635/667 nm fluorescence, primary screen (AID 1151); conditions: 635 nm fluorescence, higher = more signal;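 further: Shh protein binding to compounds spotted on small-molecule microarray slides; score combines spot fluorescence intensity with signal-to-noise across triplicate slides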
[11] = optical density shifts of acrAB sulA E. coli – strain DRC41, OD650, 48 h, E. coli filamentation inducer project, primary screen (AID 1152); conditions: higher = more signal, called active from +8 up or from −8 down;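 further: E. coli MC1000 strain DRC41 lacking acrAB efflux pump and sulA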
[12] = probe aLefty1 binding on compound microarray – biochemical, small-molecule microarray, 635/667 nm fluorescence, primary screen (AID 1153); conditions: higher = more signal;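 further: score merges spot fluorescence with signal-to-noise ratio from the scanned slide images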
[13] = plasmodial surface anion channel blockers, osmotic lysis – cell-based, P. falciparum Indochina, OD700, 1 h, primary screen (AID 1154); conditions: P. falciparum Indochina infected RBC osmotic lysis, higher = more signal, called active from +8 up or from −8 down
[14] = plasmodial surface anion channel blockers, osmotic lysis – cell-based, P. falciparum Indochina, OD700, 2 h, primary screen (AID 1155);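 further: lysis reports solute entry through the parasite surface anion channel PSAC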; conditions: P. falciparum Indochina infected erythrocytes, higher = more signal, called active from +8 up or from −8 down
[15] = changes in parasitized red cell lysis, either direction – P. falciparum Indochina, OD700, 3 h, PSAC antagonist project, primary screen (AID 1156); conditions: P. falciparum-infected erythrocytes, osmotic lysis, higher = more signal, called active from +8 up or from −8 down
[16] = plasmodial surface anion channel blockers, osmotic lysis – cell-based, P. falciparum Indochina, OD700, 18 h, primary screen (AID 1157); conditions: P. falciparum Indochina infected erythrocytes, osmotic lysis OD700, 18 h; higher = more signal, called active from +8 up or from −8 down
[17] = S6 kinase pathway phospho-S6 level changes – cell-based, A549, cytoblot, luminescence, serum-stimulated, primary screen (AID 1158); conditions: 5 h, higher = more signal;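 further: serum-stimulated A549 lung adenocarcinoma cells; signal is phosphorylated S6 detected by cytoblot immunostaining with HRP secondary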
[18] = biological target: NADPH oxidase 2 (Homo sapiens) (UniProt P04839); test: compounds shifting NOX2 Amplex Red fluorescence – cell-based, HEK293-NOX2, PMA-stimulated, NOX inhibitor project, primary screen (AID 1159); conditions: 45 min, higher = more signal, called active from +8 up or from −8 down; further: test concentration not given here
NADPH oxidase 2 (Homo sapiens), sequence (P04839 whole entry, looked up): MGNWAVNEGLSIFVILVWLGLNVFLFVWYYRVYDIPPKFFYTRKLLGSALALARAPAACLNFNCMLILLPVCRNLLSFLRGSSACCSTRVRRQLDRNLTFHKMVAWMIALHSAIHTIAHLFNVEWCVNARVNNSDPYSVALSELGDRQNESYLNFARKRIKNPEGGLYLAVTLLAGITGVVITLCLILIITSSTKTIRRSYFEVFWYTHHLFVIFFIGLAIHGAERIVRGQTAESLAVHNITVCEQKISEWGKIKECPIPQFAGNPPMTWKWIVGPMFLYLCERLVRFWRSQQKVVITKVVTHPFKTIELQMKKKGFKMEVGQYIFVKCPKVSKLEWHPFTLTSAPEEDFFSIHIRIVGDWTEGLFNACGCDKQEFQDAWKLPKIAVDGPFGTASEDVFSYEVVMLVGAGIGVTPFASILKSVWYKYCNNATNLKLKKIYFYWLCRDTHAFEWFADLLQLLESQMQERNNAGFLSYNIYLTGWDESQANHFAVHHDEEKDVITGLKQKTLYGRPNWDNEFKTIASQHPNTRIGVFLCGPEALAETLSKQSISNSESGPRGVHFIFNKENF

[19] = biological target: NADPH oxidase 4 (Homo sapiens) (UniProt Q9NPH5); test: compounds shifting NOX4 Amplex Red fluorescence – cell-based, HEK293-NOX4, tetracycline-induced, NOX inhibitor project, primary screen (AID 1160); conditions: HEK293-NOX4, Amplex Red H2O2 fluorescence, 45 min; higher = more signal, called active from +8 up or from −8 down
NADPH oxidase 4 (Homo sapiens), sequence (Q9NPH5 whole entry, looked up): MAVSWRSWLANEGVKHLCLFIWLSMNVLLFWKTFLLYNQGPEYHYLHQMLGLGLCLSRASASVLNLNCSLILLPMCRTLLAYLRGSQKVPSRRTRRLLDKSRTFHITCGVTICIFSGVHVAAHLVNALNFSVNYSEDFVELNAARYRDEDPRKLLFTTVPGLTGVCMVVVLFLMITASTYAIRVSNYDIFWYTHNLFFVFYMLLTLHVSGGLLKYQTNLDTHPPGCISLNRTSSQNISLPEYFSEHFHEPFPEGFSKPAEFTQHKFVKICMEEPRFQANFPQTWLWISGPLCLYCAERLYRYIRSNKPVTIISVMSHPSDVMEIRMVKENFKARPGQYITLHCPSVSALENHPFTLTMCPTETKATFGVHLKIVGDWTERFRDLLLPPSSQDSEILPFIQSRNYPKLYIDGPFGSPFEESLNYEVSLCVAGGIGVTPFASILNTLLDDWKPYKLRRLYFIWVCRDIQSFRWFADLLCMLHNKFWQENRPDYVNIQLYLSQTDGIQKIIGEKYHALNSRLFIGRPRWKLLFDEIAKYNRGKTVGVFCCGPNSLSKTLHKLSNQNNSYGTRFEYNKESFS

[20] = biological target: NADPH oxidase 5 (Homo sapiens) (UniProt Q96PH1); test: compounds shifting NOX5 Amplex Red fluorescence – cell-based, HEK293-NOX5, NOX inhibitor project, primary screen (AID 1161); conditions: HEK293-NOX5, ionomycin, 45 min, higher = more signal
NADPH oxidase 5 (Homo sapiens), sequence (Q96PH1 whole entry, looked up): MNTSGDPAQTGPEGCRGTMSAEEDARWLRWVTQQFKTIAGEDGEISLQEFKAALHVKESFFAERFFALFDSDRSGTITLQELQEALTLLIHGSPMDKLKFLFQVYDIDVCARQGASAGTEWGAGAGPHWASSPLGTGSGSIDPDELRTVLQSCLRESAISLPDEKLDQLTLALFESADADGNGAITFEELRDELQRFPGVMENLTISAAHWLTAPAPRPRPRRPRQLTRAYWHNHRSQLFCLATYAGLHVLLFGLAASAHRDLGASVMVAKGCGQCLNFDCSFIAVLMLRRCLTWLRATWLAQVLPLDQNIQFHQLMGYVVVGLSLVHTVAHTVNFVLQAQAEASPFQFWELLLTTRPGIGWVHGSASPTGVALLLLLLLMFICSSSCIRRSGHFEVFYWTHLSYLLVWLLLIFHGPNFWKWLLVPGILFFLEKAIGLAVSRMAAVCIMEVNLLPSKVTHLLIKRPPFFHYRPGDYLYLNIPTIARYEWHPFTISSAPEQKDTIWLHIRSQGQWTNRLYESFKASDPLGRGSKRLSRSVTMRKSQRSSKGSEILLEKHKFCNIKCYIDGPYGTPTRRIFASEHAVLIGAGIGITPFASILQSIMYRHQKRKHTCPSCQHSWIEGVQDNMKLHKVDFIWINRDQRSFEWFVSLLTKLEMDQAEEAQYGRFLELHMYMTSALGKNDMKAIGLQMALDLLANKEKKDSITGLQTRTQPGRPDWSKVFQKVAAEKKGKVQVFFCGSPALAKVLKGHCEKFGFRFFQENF

C[N+](C)(C)CCCC[C@@H]1NC(=O)[C@@H]2C[C@H](C(=O)NCCCCCNC(=O)CS)[C@H](c3cccc(OCCO)c3)N2C1=O
composite z-score [1]: 0.623
z-score [2]: -0.192 (inactive)
z-score [3]: 0.152 (inactive)
z-score [4]: 0.688 (inactive)
z-score [5]: 0.478 (inactive)
composite z-score [6]: 0.0879
composite z-score [7]: 0.0636
composite z-score (Torsin-1A (Homo sapiens) [8]): 0.628
composite z-score (Torsin-1A (Homo sapiens) [9]): 0.186
composite z-score [10]: 1.38
z-score [11]: 0.724 (inactive)
composite z-score [12]: -0.0061
z-score [13]: 3.64 (inactive)
z-score [14]: 0.813 (inactive)
z-score [15]: -1.78 (inactive)
z-score [16]: 0.718 (inactive)
z-score [17]: 0.596
z-score [18]: 1.54 (inactive)
z-score [19]: 0.433 (inactive)
z-score [20]: 0.711

[N-]=[N+]=Nc1ccccc1[C@@H]1OC(c2ccc(OCCCO)cc2)=N[C@]1(CCS(=O)(=O)c1ccccc1)C(=O)NCc1ccccc1
composite z-score [1]: 0.554
z-score [2]: -1.97 (inactive)
z-score [3]: 0.156 (inactive)
z-score [4]: -0.744 (inactive)
z-score [5]: -0.653 (inactive)
composite z-score [6]: 1.3
composite z-score [7]: 0.293
composite z-score (Torsin-1A (Homo sapiens) [8]): 1.53
composite z-score (Torsin-1A (Homo sapiens) [9]): 1.29
composite z-score [10]: 0.565
z-score [11]: 0.871 (inactive)
composite z-score [12]: 1.01
z-score [13]: 28 (active)
z-score [14]: 23.5 (active)
z-score [15]: 1.29 (inactive)
z-score [16]: 4.33 (inactive)
z-score [17]: -0.309
z-score [18]: -1.86 (inactive)
z-score [19]: 0.642 (inactive)
z-score [20]: 1.15

COC(=O)[C@@]1(Cc2ccc(F)cc2)[C@H]2c3cc(C(=O)N(C)C)n(CCSCCO)c3C[C@H]2CN1C(=O)c1ccccc1
composite z-score [1]: -0.0292
z-score [2]: -0.259 (inactive)
z-score [3]: -0.482 (inactive)
z-score [4]: -0.565 (inactive)
z-score [5]: 0.222 (inactive)
composite z-score [6]: 0.352
composite z-score [7]: -0.0001
composite z-score (Torsin-1A (Homo sapiens) [8]): 0.0627
composite z-score (Torsin-1A (Homo sapiens) [9]): 0.387
composite z-score [10]: -0.509
z-score [11]: -0.683 (inactive)
composite z-score [12]: -0.0901
z-score [13]: 0.621 (inactive)
z-score [14]: -0.383 (inactive)
z-score [15]: -0.662 (inactive)
z-score [16]: 0.397 (inactive)
z-score [17]: -0.426
z-score [18]: 0.746 (inactive)
z-score [19]: -0.303 (inactive)
z-score [20]: -0.572

C=C(/C(=C/C[C@@H](OC(=O)c1ccncc1)c1ccccc1OCCO)c1cnc2ccccc2c1)C(C)C
composite z-score [1]: 0.816
z-score [2]: -8.34 (active)
z-score [3]: 0.556 (inactive)
z-score [4]: 15.6 (active)
z-score [5]: -0.0321 (inactive)
composite z-score [6]: 1.67
composite z-score [7]: 0.421
composite z-score (Torsin-1A (Homo sapiens) [8]): 0.799
composite z-score (Torsin-1A (Homo sapiens) [9]): -0.0593
composite z-score [10]: 2.22
z-score [11]: -0.592 (inactive)
composite z-score [12]: 0.454
z-score [13]: 10 (active)
z-score [14]: 4.55 (inactive)
z-score [15]: -1.59 (inactive)
z-score [16]: 1.44 (inactive)
z-score [17]: -0.174
z-score [18]: -2.57 (inactive)
z-score [19]: -1.11 (inactive)
z-score [20]: -2.56

CC(C)C(CO)N1C(=O)[C@@H]2[C@H]3C(=O)OCC=C[C@H]3OC23C=CCN(CCN2CCOCC2)C(=O)[C@@H]13 (stereo not given in full)
composite z-score [1]: -0.406
z-score [2]: 0.29 (inactive)
z-score [3]: 2.66 (inactive)
z-score [4]: 1.01 (inactive)
z-score [5]: 1.25 (inactive)
composite z-score [6]: -0.38
composite z-score [7]: -0.128
composite z-score (Torsin-1A (Homo sapiens) [8]): -0.412
composite z-score (Torsin-1A (Homo sapiens) [9]): 0.743
composite z-score [10]: 1.73
z-score [11]: -0.706 (inactive)
composite z-score [12]: -0.263
z-score [13]: 0.897 (inactive)
z-score [14]: -0.136 (inactive)
z-score [15]: 0.675 (inactive)
z-score [16]: 0.0875 (inactive)
z-score [17]: -0.679
z-score [18]: 1.26 (inactive)
z-score [19]: 0.258 (inactive)
z-score [20]: 2.02

CC(C)CCC[C@@H](C)[C@H]1CC[C@@]2(C)C3=C(CC[C@]12C)[C@@]1(C)CC[C@H](OC(=O)c2ccc(N)cc2)C(C)(C)C1CC3 (stereo not given in full)
composite z-score [1]: 0.279
z-score [2]: -0.793 (inactive)
z-score [3]: -0.593 (inactive)
z-score [4]: 1.39 (inactive)
z-score [5]: -0.391 (inactive)
composite z-score [6]: 0.143
composite z-score [7]: -0.208
composite z-score (Torsin-1A (Homo sapiens) [8]): 0.315
composite z-score (Torsin-1A (Homo sapiens) [9]): 0.273
composite z-score [10]: 0.49
z-score [11]: 3.27 (inactive)
composite z-score [12]: -0.278
z-score [13]: -1.05 (inactive)
z-score [14]: -1.26 (inactive)
z-score [15]: -0.492 (inactive)
z-score [16]: -2.86 (inactive)
z-score [17]: 1.93
z-score [18]: -0.759 (inactive)
z-score [19]: 0.253 (inactive)
z-score [20]: 0.807

COC(=O)[C@@]1(Cc2ccc(F)cc2)[C@@H]2[C@@H](CC(=O)[C@H]2CC(=O)C(=O)N2CCCC2)CN1C(=O)c1ccccc1
composite z-score [1]: 0.603
z-score [2]: -2.93 (inactive)
z-score [3]: 0.925 (inactive)
z-score [4]: 0.766 (inactive)
z-score [5]: 0.526 (inactive)
composite z-score [6]: 1.48
composite z-score [7]: 1.4
composite z-score (Torsin-1A (Homo sapiens) [8]): 0.0262
composite z-score (Torsin-1A (Homo sapiens) [9]): 0.666
composite z-score [10]: -0.695
z-score [11]: -1.75 (inactive)
composite z-score [12]: 1.33
z-score [13]: 1.76 (inactive)
z-score [14]: 0.367 (inactive)
z-score [15]: 0.747 (inactive)
z-score [16]: 0.935 (inactive)
z-score [17]: -0.502
z-score [18]: 0.67 (inactive)
z-score [19]: 0.478 (inactive)
z-score [20]: 1.28

Cc1ccc(-c2cccc(=O)o2)cc1
composite z-score [1]: 0.796
z-score [2]: -0.0525 (inactive)
z-score [3]: 1.07 (inactive)
z-score [4]: -0.322 (inactive)
z-score [5]: 0.699 (inactive)
composite z-score [6]: -0.317
composite z-score [7]: -0.0523
composite z-score (Torsin-1A (Homo sapiens) [8]): -0.495
composite z-score (Torsin-1A (Homo sapiens) [9]): -0.173
composite z-score [10]: -0.0613
z-score [11]: -0.418 (inactive)
composite z-score [12]: -0.237
z-score [13]: 5.81 (inactive)
z-score [14]: 1.02 (inactive)
z-score [15]: -0.657 (inactive)
z-score [16]: 0.609 (inactive)
z-score [17]: -0.102
z-score [18]: 0.498 (inactive)
z-score [19]: -1.66 (inactive)
z-score [20]: 0.12
